# From PubChem BioAssay (NCI)
# Values joined by “and” are separate entries in the source; they are usually repeats but may differ in a detail not shown here. Equal values may be shown once. Compounds without any hit were thinned out: in the full panel of roughly 83,000, 20% have a hit.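 Method: cells in 96-well plates; compound added at one concentration; 48 h incubation; percent growth measured; values under 10 scored active.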 Values without a mark were called inactive. Active and inactive are the calls of the source.
# Test system: 786-0 renal
# Assay: NCI-60 one-dose screen, 48 h (100 = growth as untreated, 0 = no growth, -100 = all killed)
# Conditions: 10 µM unless noted
row,SMILES,growth
1,Cc1ccc(C(=O)C[n+]2cccc3c4ccccc4ccc32)cc1,34.4%
2,C#CCN(C)CCCOc1ccc(N(CC)C(=O)c2cc(C(C)C)c(O)cc2O)cc1Cl,21.6%
3,O=C(OCCOCCO)N(c1cccc(Br)c1)c1nc(SCCN2CCOCC2)nc2c1cnn2CC(Cl)c1ccc(Br)cc1 (stereo unspecified),-4.79% (active)
4,COc1ccc(-c2nc3ccc(-c4nnc(SCC(=O)Nc5ccc(/C(C)=N\O)cc5)o4)cc3[nH]2)cc1,-62.1% (active)
5,Clc1ccc2c(NCCNC34CC5CC(CC(C5)C3)C4)ccnc2c1,-79.8% (active)
6,CCOc1ccc(-c2cc(-c3cc(C(C)C)c(O)cc3C)nn2-c2ccc(S(N)(=O)=O)cc2)cc1,37.1%
7,Cc1ccc(N=Nc2c(N)nn3c(-c4cc5cc(Br)ccc5oc4=O)ccnc23)cc1,56.8%
8,COc1ccc(SC2c3cc(OC)ccc3Oc3nc(N)c(C#N)c(N)c32)cc1 (stereo unspecified),74.8%
9,O=C1Nc2ccc(F)cc2/C1=C/C(=O)c1cc2ccccc2oc1=O,112%
10,COc1ccc2[nH]cc(-c3cc(N)n4nc(-c5c[nH]c6ccccc56)cc4n3)c2c1,-88.3% (active)
11,O=C1Nc2cc(-c3ccc(NS(=O)(=O)c4ccc(F)c(Cl)c4)cc3)ccc2/C1=C/c1ccc[nH]1,35.6%
12,CCOC(=O)/C(F)=C/C1CC1C1CCN(C(=O)OC(C)(C)C)CC1 (stereo unspecified),105%
13,CN1CCN(CCS(=O)(=O)Nc2cc(-c3ccc4ncnc(Nc5ccc(F)c(Cl)c5)c4c3)cnc2Cl)CC1,19.4%
14,N#Cc1cc(-c2ccc3ncnc(N4CCc5cc(F)c(Cl)cc54)c3c2)cnc1N,22.1%

# Test system: COLO 205 colon
# Assay: as above
# Conditions: 10 µM unless noted
row,SMILES,growth
1,O=c1ccc(Cn2c(C(F)(F)F)cc3c(Cl)ncnc32)c[nH]1,62.6%
2,CC[C@]12C=CCN3CC[C@]4(C(=C(C(=O)OC)C1)Nc1cc(OC)c([C@@H]5[C@H]6O[C@H]6[C@@]6(CC)CC(C(=O)OC)=C7Nc8cc(O)ccc8[C@@]78CCN5[C@@H]68)cc14)[C@@H]32,-70.2% (active)
3,COc1ccc2[nH]cc(-c3cc4nc(-c5cn(C)c6ncccc56)cc(N)n4n3)c2c1,-49.9% (active)
4,COc1ccc2[nH]c(=O)cc(-n3ncc(C(=O)/C=C/c4cc(OC)c(OC)c(OC)c4)c3C)c2c1,-92.5% (active)
5,COc1ccc(/C=C/c2nc3ccccc3n3c(-c4cccc([N+](=O)[O-])c4)nnc23)cc1,-70% (active)
6,O=C(Nc1ccc(Cl)c(C(F)(F)F)c1)N1CCN(c2cc(-c3cn(-c4ccccc4)nc3-c3cccc(O)c3)ccn2)CC1,-2.61% (active)
7,O=C1Nc2ccccc2/C1=C/C(=O)c1cc2ccccc2oc1=O,-15.4% (active)
8,CN1CCN(C(=O)Oc2cc3c(c4ccccc24)[C@H](CCl)CN3C(=O)c2cc3cc(OCCCN4CCC4)ccc3[nH]2)[C@H]2CSSC[C@H]21,-81.5% (active)
9,NS(=O)(=O)c1ccc(Nc2nc(N/N=C/c3cc(Br)c(O)c(Br)c3)nc(Nc3ccccc3)n2)cc1,88%
10,COc1ccc2c(c1)C(Sc1ccc(Cl)cc1)c1c(nc(N)c(C#N)c1N)O2 (stereo unspecified),87.2%
11,CS(=O)(=O)Nc1cccc(-n2c(COc3ccc(OC(F)(F)F)cc3)nc3ccccc32)c1,100% and 113%
12,OCCn1cc(-c2nc3ccc4[nH]ncc4c3c3c2CCCC3)cn1,32.8%
13,Cn1cc(-c2cc(N)n3nc(-c4c[nH]c5ccc(F)cc45)cc3n2)c2cccnc21,-79.1% (active)
14,COc1ccc2c(c1)N=c1c-2cc2c(O)[nH]c(=S)n2c1=O,30.7%
15,O=C(NN1C(=O)/C(=C/C=C/c2ccc([N+](=O)[O-])o2)SC1=S)c1ccncc1,-96.9% (active)
16,Cn1cc(-c2cc(N)n3nc(-c4c[nH]c5ccccc45)cc3n2)c2cc(Br)ccc21,-90.1% (active)
17,Cn1cc(-c2cc(N)n3nc(-c4c[nH]c5ccccc45)cc3n2)c2ccccc21,-88.6% (active)
18,O=C1c2cccc3c(N4CCN(c5ccccc5)CC4)ccc(c23)C(=O)N1c1cccc(-c2nn(-c3ccccc3)cc2-c2nc3ccccc3s2)c1,110%
19,O=C(c1ccc(O)cc1)C1[C@H](c2ccccc2Br)[C@@H](c2ccccc2)NC12C(=O)Nc1ccccc12 (stereo partly specified),28%

row,SMILES,growth
1,COc1ccc(-c2cc(C(=O)N=Nc3c(O)[nH]c4ccc(Cl)cc34)c3ccccc3n2)cc1,7.83% (active)
2,CC(C)(C)OC(=O)N1CCC2(CC1)Oc1ccccc1[C@H]1CC(c3ccc(Br)cc3)=NN12,101%
3,Cc1cc(C(NC(=O)CCCCCNc2cccc3c2C(=O)N(C2CCC(=O)CC2=O)C3=O)c2cccc(N(C)C)c2)c(O)c2ncccc12 (stereo unspecified),7.54% (active)
4,O=C(c1ccc(O)cc1)C1[C@H](c2ccc(Cl)cc2)[C@@H](c2ccccc2)NC12C(=O)Nc1ccc(Br)cc12 (stereo partly specified),-86.3% (active)
5,Cc1ccc(C(=O)C[n+]2cccc3c4ccccc4ccc32)cc1,5.75% (active)
6,C#CCN(C)CCCOc1ccc(N(CC)C(=O)c2cc(C(C)C)c(O)cc2O)cc1Cl,4.62% (active)
7,O=C(OCCOCCO)N(c1cccc(Br)c1)c1nc(SCCN2CCOCC2)nc2c1cnn2CC(Cl)c1ccc(Br)cc1 (stereo unspecified),-42.3% (active)
8,COc1ccc(-c2nc3ccc(-c4nnc(SCC(=O)Nc5ccc(/C(C)=N\O)cc5)o4)cc3[nH]2)cc1,107%
9,Clc1ccc2c(NCCNC34CC5CC(CC(C5)C3)C4)ccnc2c1,-58.1% (active)
10,CCOc1ccc(-c2cc(-c3cc(C(C)C)c(O)cc3C)nn2-c2ccc(S(N)(=O)=O)cc2)cc1,131%
11,Cc1ccc(N=Nc2c(N)nn3c(-c4cc5cc(Br)ccc5oc4=O)ccnc23)cc1,100%
12,COc1ccc(SC2c3cc(OC)ccc3Oc3nc(N)c(C#N)c(N)c32)cc1 (stereo unspecified),101%
13,O=C1Nc2ccc(F)cc2/C1=C/C(=O)c1cc2ccccc2oc1=O,105%
14,COc1ccc2[nH]cc(-c3cc(N)n4nc(-c5c[nH]c6ccccc56)cc4n3)c2c1,-82.5% (active)
15,O=C1Nc2cc(-c3ccc(NS(=O)(=O)c4ccc(F)c(Cl)c4)cc3)ccc2/C1=C/c1ccc[nH]1,35.4%
16,CCOC(=O)/C(F)=C/C1CC1C1CCN(C(=O)OC(C)(C)C)CC1 (stereo unspecified),72.4%
17,CN1CCN(CCS(=O)(=O)Nc2cc(-c3ccc4ncnc(Nc5ccc(F)c(Cl)c5)c4c3)cnc2Cl)CC1,-31.9% (active)
18,N#Cc1cc(-c2ccc3ncnc(N4CCc5cc(F)c(Cl)cc54)c3c2)cnc1N,12.2%
